Data published in PubChem BioAssay (NCATS).
The source made the active and inactive calls. Calls come from the whole dose curve.

The compounds below were run against Tumor susceptibility gene 101 protein (Homo sapiens) (UniProt Q99816) (assay: qHTS Validation Assay for Iinhibitors of HIV-1 Budding by Blocking the Interaction of PTAP/TSG101 (AID 485342; note: 0% is about no effect)). Conditions: TSG101-PTAP binding, fluorescence polarization, 4-point titration; series mostly up to 115 µM; fluorescence change: at the top concentration.
Sequence of Tumor susceptibility gene 101 protein (Homo sapiens) (Q99816 whole entry, looked up): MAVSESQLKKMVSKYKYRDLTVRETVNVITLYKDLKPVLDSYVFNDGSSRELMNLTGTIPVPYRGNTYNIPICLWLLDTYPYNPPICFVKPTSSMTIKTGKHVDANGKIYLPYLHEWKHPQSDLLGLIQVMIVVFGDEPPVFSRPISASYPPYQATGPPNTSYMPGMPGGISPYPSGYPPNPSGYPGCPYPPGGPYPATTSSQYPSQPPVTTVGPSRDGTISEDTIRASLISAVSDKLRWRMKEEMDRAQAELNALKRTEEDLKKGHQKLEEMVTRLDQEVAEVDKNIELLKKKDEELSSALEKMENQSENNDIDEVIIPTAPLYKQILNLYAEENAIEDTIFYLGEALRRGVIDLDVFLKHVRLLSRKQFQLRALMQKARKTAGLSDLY
From the text: NIH Molecular Libraries Probe Production Network [MLPCN]
NIH Chemical Genomics Center [NCGC]
PI Name: Dr. Eric Freed, NCI
Stages of the HIV-1 replication cycle, specifically virus assembly and release, provide underexploited targets for the development of novel antiviral inhibitors. The late stages of HIV-1 replication are mediated by the Gag precursor protein, Pr55Gag. Expression of Pr55Gag is both necessary and sufficient for the production of virus-like particles from Gag-expressing cells. The Gag protein hijacks key host proteins involved in endocytic machinery of the host cell to promote endosomal processing and viral budding. The budding process requires a direct interaction between a […] (PTAP) motif in the p6 domain of Gag and the cellular endosomal sorting protein known as Tsg101. In this way, the Gag PTAP motif promotes the host cells to recruit viral particles to the plasma membrane where the new viral particles are released, effectively turning the host cells into viral factories. A fluorescence anisotropy assay has been developed to quantitatively measure the PTAP-Tsg101 interaction which can be used to screen for inhibitors of this interaction.
NCGC Assay Protocol Summary:
Two uL of the Tsg101 binding domain in buffer (10 mM HEPES pH 7.5; 0.15 M NaCl, 0.01% Tween 20; 3 mM EDTA;0.1 mM TCEP) was dispensed into Greiner black MB 1536-well plates (final concentration 10 uM). Then, 23 nL of compounds or DMSO were delivered to each well using a pin tool. Finally, 2 uL of a FITC-labeled peptide containing the PTAP motif (1) in the same buffer was dispensed (50 nM final concentration) and the binding was allowed to proceed for 20 min. at r.t. Fluorescent polarization was determined using FITC excitation and polarized emission filters on a Perkin Elmer Viewlux.
Keywords: Tsg101, PTAP, Gag, HIV, fluorescent polarization, MLSMR, MLPCN, NIH Roadmap, qHTS, NCGC

Compound | fluorescence change
COc1cc(NS(C)(=O)=O)ccc1Nc1c2ccccc2nc2ccccc12 | 5.5% (inactive)
C1CCc2nnnn2CC1 | 3.38% (inactive)
CC[C@H](C)C(=O)O[C@H]1CCC=C2C=C[C@H](C)[C@H](CC[C@@H]3C[C@@H](O)CC(=O)O3)[C@H]21 | -12.3% (inactive)
CCCn1c(=O)[nH]c(=O)c2[nH]cnc21 | 4.54% (inactive)
CC(C)C[C@H]1C(=O)N2CCC[C@H]2[C@]2(O)O[C@](NC(=O)[C@@H]3C=C4c5cccc6[nH]c(Br)c(c56)C[C@H]4N(C)C3)(C(C)C)C(=O)N12 | -0.608% (inactive)
N[C@@H](Cc1cnc[nH]1)C(=O)O | -2.97% (inactive)
Oc1ccc(O)cc1 | 1.4% (inactive)
CC1(C)CCC(NC(=O)[C@@H](N)CCC(=O)O)CC1 | 1.54% (inactive)
O=C(O)c1cc2cc(Cc3cccnc3)ccc2o1 | 4% (inactive)
N[C@H](CO)C(=O)O | 3.8% (inactive)
C[N+]1(CCCCC[N+]2(C)CCCC2)CCCC1 | 2.84% (inactive)
COC(=O)[C@H]1[C@H]2C[C@H]3c4[nH]c5ccccc5c4CCN3C[C@H]2CC[C@@H]1O | 8.36% (inactive)
COc1cc2c(cc1O)CC[C@@H]1[C@@H]2CC[C@]2(C)[C@@H](O)CC[C@@H]12 | 4.38% (inactive)
O=C1CCC(c2ccc(-n3ccnc3)cc2)=NN1 | -2.15% (inactive)
CC(=O)O[C@H]1C[C@@H]2CC[C@@H]3[C@H](CC[C@@]4(C)[C@H]3C[C@H]([N+]3(C)CCCCC3)[C@@H]4OC(C)=O)[C@@]2(C)C[C@@H]1[N+]1(C)CCCCC1 | 3.03% (inactive)
CCC(NC(C)C)C(O)c1ccc(O)c(O)c1 (stereo not given) | 1.67% (inactive)
CC(CCc1ccccc1)NCC(O)c1ccc(O)c(C(N)=O)c1 (stereo not given) | -1.19% (inactive)
C[C@]12CC[C@@H]3c4ccc(O)cc4CC[C@H]3[C@@H]1CC[C@@H]2O | 0.221% (inactive)
CNCCC(Oc1ccccc1C)c1ccccc1 (stereo not given) | 1.33% (inactive)
Nc1cc(Cl)c(NC2=NCCN2)c(Cl)c1 | 0.877% (inactive)
CC(C)COC(=O)OCN1C(=O)CN(CCN2CC(=O)N(COC(=O)OCC(C)C)C(=O)C2)CC1=O | 3.96% (inactive)
CCCC1O[C@@H]2C[C@H]3[C@@H]4CCC5=CC(=O)C=C[C@]5(C)[C@H]4[C@@H](O)C[C@]3(C)[C@]2(C(=O)CO)O1 (stereo not given in full) | -5.6% (inactive)
C[C@@H]1C(=O)NC2=Nc3cccc(Cl)c3CN21 | -0.576% (inactive)
CNCCC=C1c2ccccc2CCc2ccccc21 | -2.55% (inactive)
CN1C2CCC1CC(OC(=O)c1c[nH]c3ccccc13)C2 (stereo not given) | -4.58% (inactive)
